From PubChem BioAssay (NCATS)
Activity calls are given as the source filed them. Calls follow the shape of the dose curve; as a rule, active = well fitted curve in the direction sought with a large enough effect; inconclusive = small, poorly fitted or top-dose-only effect, or effect the other way, or another doubt; inactive = no such curve, though single readings can be large or run the other way.

Experiment: Inducers of the Endoplasmic Reticulum Stress Response (ERSR) in human glioma: Validation (AID 504836); also: 0% is about no effect
Details: human glioma cells, ER stress response reporter; series mostly up to 38.3 µM; activation: at the top concentration
Outline: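 Stably transfected U87-MG glioma cells carrying a GRP78-based luciferase sensor; 16 h compound incubation. Luminescence end-point read 10 min after Bright-Glo addition at room temperature.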

Structure (SMILES) | activation
Oc1cc2c(cc1O)CN(C(=S)NCCc1ccc(Cl)cc1)CCC2 | 3.95% (inactive)
CN(C)c1nc(N)c(C(=O)N=C(N)N)nc1Cl | -2.62% (inactive)
CCCCCCCCCCCCCCC[C@H](O)[C@H](N)CO | -3.51% (inactive)
O=C(O)C1=CCCNC1 | -0.824% (inactive)
COC(=O)c1c(C)[nH]c(C)c1C(=O)c1ccccc1Cc1ccccc1 | -2.71% (inactive)
CN[C@H](CC(=O)O)C(=O)O | -1.92% (inactive)
O=c1ccc2c(OCCCCc3ccccc3)c3ccoc3cc2o1 | -2.42% (inactive)
NCCSSCCN | -1.02% (inactive)
O=c1onc2n1-c1cc(Br)ccc1OC2 | -3.19% (inactive)
Cc1ccc([N+](=O)[O-])cc1S(=O)(=O)N(C)C | -3.02% (inactive)
N[C@H](C(=O)O)[C@H](O)C(=O)O | 1.55% (inactive)
O=C(O)c1cc(=O)cc(C(=O)O)[nH]1 | -3.52% (inactive)
Nc1ccc(-c2ccc3ccccc3n2)cc1 | -10.1% (inactive)
O=C(O)c1cc2cc(F)ccc2[nH]1 | -3.02% (inactive)
CC[N+](CC)(CC)CC(=O)Nc1c(C)cccc1C | 0.342% (inactive)
CCCN(CC1CC1)c1nc(C)nc(Nc2c(Cl)cc(Cl)cc2Cl)c1Cl | -3.54% (inactive)
CNCCNS(=O)(=O)c1cccc2cnccc12 | -5% (inactive)
NC1(C(=O)O)CCCCC1 | -0.263% (inactive)
Cc1nc(N=Nc2ccc(S(=O)(=O)O)cc2S(=O)(=O)O)c(COP(=O)(O)O)c(C=O)c1O | 0.647% (inactive)
C/C(=C\c1ccc(C(=O)O)cc1)c1ccc2c(c1)C(C)(C)CCC2(C)C | -2.11% (inactive)

Structure (SMILES) | activation
COc1ccc2c(c1)c(CC(=O)O)c(C)n2Cc1ccc(Cl)cc1 | -4.53% (inactive)
CSC(=N)N | 1.91% (inactive)
C#CCn1c(=O)c2c(ncn2C)n(C)c1=O | -1.71% (inactive)
COc1cc2c(CCNC(C)=O)c[nH]c2cc1O | -4.46% (inactive)
CCN(CC)CCOC(=O)c1cc(Cl)c(N)cc1OC | -0.914% (inactive)
COc1ccccc1N1CCN(CCCCN2C(=O)c3ccccc3C2=O)CC1 | -2.75% (inactive)
O=C(O)/C(=C/c1c(C(=O)O)[nH]c2cc(Cl)cc(Cl)c12)c1ccccc1 | 2.31% (inactive)
Cn1c(=O)c2[nH]c(-c3ccc(S(=O)(=O)O)cc3)nc2n(C)c1=O | -3.67% (inactive)
NCCNS(=O)(=O)c1cccc2c(Cl)cccc12 | -4.72% (inactive)
COc1cc(/C=C(\C#N)C(=O)c2ccc(O)c(O)c2)cc(I)c1O | -4.44% (inactive)
COc1ccc(C(=O)NCc2cccnc2)cc1C(=O)NCc1cccnc1 | -2.63% (inactive)
NC1(C(=O)O)CC1 | -1.7% (inactive)
Cn1c(=O)c2[nH]c(C3CCCC3)nc2n(C)c1=O | -5.36% (inactive)
NC(=O)C(=O)O | -1.61% (inactive)
Cn1c(=O)[nH]c2ncn(C)c2c1=O | -3.67% (inactive)
N#C/C(=C\c1ccc(O)c(O)c1)C(=O)c1ccc(O)c(O)c1 | -4.79% (inactive)
CN1CCN(c2nc3cc(C(F)(F)F)ccc3n3cccc23)CC1 | -2.63% (inactive)
NCCCCN | -2.29% (inactive)
CC1(C)CCC=[N+]1[O-] | 0.486% (inactive)
C[C@H](O)C(=O)C1=Nc2c(nc(N)[nH]c2=O)NC1 | 0.478% (inactive)
